ClpP mod – qHTS Assay for Activators of ClpP; Potency, µM (titrated, usually from 57.5 µM), without a hit: at the highest dose activity change, negative = active; ATP-dependent Clp protease proteolytic subunit (Bacillus subtilis (strain 168)), P80244; 1.9% of 340,000 active; purified B. subtilis ClpP, FRET peptide cleavage, 20 min; active means well fitted falling curve with a large enough effect; inconclusive means small, poorly fitted or top-dose-only effect; inactive means no such curve, though single readings can be large or run the other way; further: potency means the concentration at half of the fitted maximal effect; the source files actives as falling curves though it sought activators and does not explain the sign; nearly all actives have a fitted effect of over 65% in size
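ClpP 10 microg/mL final, pH 8 Tris/KCl buffer with BSA, glycerol, Tween-20; compound pinned in; FRET-FV substrate; RT 20 min; Ex320/Em430; ΔFRET vs ADEP 5.8 microM, DMSO, no enzyme.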
NPSR antag – qHTS Assay for Antagonists of the Neuropeptide S Receptor: cAMP Signal Transduction; 1% of 220,000 active; CHO-NPSR cells, cAMP TR-FRET, antagonist mode; Q6W5P4; Potency, µM (top dose mostly 38.3 µM), without a hit: at the highest dose activity change, negative = inhibition, usual class: inhibitors; further: potency means the concentration at half of the fitted maximal effect; on the % scale 0 is the no-effect control and ±100 the full control effect; nearly all actives have a fitted effect of over 50% in size
IL2 activator – qHTS of IL-2 Activators; activation, % (series mostly up to about 46 µM); 0.065% of 360,000 active; IL-2 activation reporter assay, cell-based qHTS; stimulated with anti-CD3/CD4/CD28 beads; in transgenic mouse T cells; AID 652025, 2013; in the data active means activation above about 50%; inconclusive means mostly about 30% to 49%; further: 0% is about no effect
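EGFP and DsRed fluorescence is measured by plate cytometry in unstimulated transgenic mouse T cells exposed to compound for 60 minutes, then stimulated 18 hours at 37 degrees C with anti-CD3/anti-CD4 beads plus anti-CD28.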
PKM2 act – qHTS Assay for Activators of Human Muscle isoform 2 Pyruvate Kinase. purified PKM2, Kinase-Glo ATP luminescence, activation; response scale: 0% is enzyme alone, no compound. 0.34% of 260,000 active. Pyruvate kinase PKM (Homo sapiens), P14618. AID 1631, 2009. Potency, µM (titrated, usually from 57.5 µM), for inactives: top-dose activation, actives largely listed as activators; further: potency means the concentration at half of the fitted maximal effect; on the % scale 0 is the no-effect control and ±100 the full control effect; nearly all actives have a fitted effect of over 55% in size
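hPK-M2, >95% pure; 0.1 mM ADP / 0.5 mM PEP final; imidazole pH7.2 buffer w/ 7 mM MgCl2, 50 mM KCl; 1 h RT; Kinase-Glo lum. Intermediate enzyme activity for dual inhibitor/activator qHTS.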
ClpP validation – qHTS Assay for Activators of ClpP: Hit Validation of Inhibitors. AID 743245, 2014. purified B. subtilis ClpP, FRET-FV substrate cleavage, 20 min. 40% of 470 active. Potency, µM (doses to about 57.5 µM), inactives show at the highest dose activity change, negative = inhibition, usual class: inhibitors. shares compounds with ClpP mod; further: potency means the concentration at half of the fitted maximal effect; on the % scale 0 is the no-effect control and ±100 the full control effect; nearly all actives have a fitted effect of over 70% in size
Starred values were filed as active, the others as inactive; [ ] = another dose, or the depositor's remark. Compounds with a hit are over-represented: about 2% of the library has one in this group of screens. Unless noted, the call rests on the fitted dose curve; in most records, active means well fitted curve in the direction sought with a large enough effect; inconclusive means small, poorly fitted or top-dose-only effect, or another doubt; inactive means no such curve, though single readings can be large; an effect the other way counts as inactive or inconclusive.

What do the screens show for `CC1CC(C)CC(C)C(O)C(C#N)=CC=CCC(C2CCCC2C(=O)O)OC(=O)CC(O)C(C)C1` (stereo not given)?
ClpP mod: 0%; IL2 activator: -7

How did CCC(C)NC(=O)c1c(N)n(CC2CCCO2)c2nc3ccccc3nc12 (stereo not given) do in these assays?
ClpP mod: 35µM*; NPSR antag: 3%[7.67 µM]; IL2 activator: 0; PKM2 act: -1%

Results for Cc1cc(OCc2nn[nH]n2)c2c3c(c(=O)oc2c1)CCCC3 ?
ClpP mod: 6.3µM*; NPSR antag: -7%[46.1 µM]; IL2 activator: -1; PKM2 act: -3%; ClpP validation: 27µM*

Results for S=c1[nH]nc(-c2cccs2)n1C1CCCCC1 ?
ClpP mod: 32µM*; NPSR antag: inconclusive; IL2 activator: -1; PKM2 act: -23%

What do the screens show for `C=CCNC(=O)c1c(N)n(Cc2ccco2)c2nc3ccccc3nc12`?
ClpP mod: 16µM*; NPSR antag: -26%[46.1 µM]; IL2 activator: 2; PKM2 act: 3%

What do the screens show for `COCCNC(=O)c1c(N)n(Cc2ccco2)c2nc3ccccc3nc12`?
ClpP mod: inconclusive; NPSR antag: inconclusive; IL2 activator: -3; PKM2 act: 12%

Results for CC1CCC(C(C)C)C(OC(=O)COC(=O)c2ccccc2N)C1 (stereo not given) ?
ClpP mod: 28µM*; NPSR antag: -50%; IL2 activator: -1; PKM2 act: -17%

What do the screens show for `COCCNC(=O)c1c(NC(=O)c2ccco2)n(Cc2ccccc2)c2nc3ccccc3nc12`?
ClpP mod: 25µM*; NPSR antag: inconclusive; IL2 activator: 0; PKM2 act: 4%

Results for CCC(=NCCc1ccccc1)c1c(O)n(C)c(=O)n(C)c1=O ?
ClpP mod: 0%; NPSR antag: 4%; IL2 activator: -1; PKM2 act: 4%

Results for COc1ccccc1NC(=O)c1oc2ccccc2c1NC(=O)c1ccccc1C(F)(F)F ?
ClpP mod: 206%; ClpP validation: 31µM*

Results for CCOC(=O)c1c(N)n(CCN2CCCCC2)c2nc3ccccc3nc12 ?
ClpP mod: 32µM*; NPSR antag: -13%[46.1 µM]; IL2 activator: -1; PKM2 act: 2%

Results for CCCCn1cnc2cc(NCc3cccc(OC)c3O)ccc21 ?
ClpP mod: 32µM*; NPSR antag: -16%[46.1 µM]; IL2 activator: 2; PKM2 act: 1%

What do the screens show for `Cc1ccc2cc3cc(C(=O)N4CCC5(CC4)OCCO5)oc3nc2c1`?
ClpP mod: 14µM*; NPSR antag: 3%[46.1 µM]; IL2 activator: -3; PKM2 act: -4%

What do the screens show for `Cn1ncnc2c(=O)n(C)c(=O)nc1-2`?
ClpP mod: 1%; NPSR antag: 1µM*; IL2 activator: -2; PKM2 act: -13%

How did CCCCn1c(N)c(C(=O)NCCN2CCOCC2)c2nc3ccccc3nc21 do in these assays?
ClpP mod: 11µM*; NPSR antag: inconclusive; IL2 activator: -2; PKM2 act: -4%

How did COP(=S)(OC)c1c(C)nn(CCC#N)c1NC(=O)c1ccc(Cl)cc1 do in these assays?
IL2 activator: 1; PKM2 act: 0%

What do the screens show for `CC(C)CCNC(=O)c1c(N)n(CC2CCCO2)c2nc3ccccc3nc12` (stereo not given)?
ClpP mod: inconclusive; NPSR antag: inconclusive; IL2 activator: 1; PKM2 act: 3%

What do the screens show for `CCCCn1c(NC(=O)c2ccc(Br)o2)c(C(=O)OCC)c2nc3ccccc3nc21`?
NPSR antag: 3%; IL2 activator: 4; PKM2 act: -1%

Results for O=c1c(C=NCc2cccs2)c(O)n(C2CCCCC2)c(=O)n1C1CCCCC1 ?
ClpP mod: -3%; NPSR antag: inconclusive; IL2 activator: -2; PKM2 act: 8%

Results for CC1CCC(C(C)C)C(OP(N)(=O)c2ccccc2)C1 (stereo not given) ?
ClpP mod: 2%; NPSR antag: 6%[7.67 µM]; IL2 activator: 0; PKM2 act: -1%

How did COc1ccc(N2C(=O)C3[C@@H](C2=O)C2(Cl)C(Cl)=C(Cl)C3(Cl)C2(OC)OC)cc1 (stereo not given in full) do in these assays?
ClpP mod: 3.5µM*; NPSR antag: -4%[46.1 µM]; IL2 activator: 0; PKM2 act: -3%

Results for Cc1cc(OCc2ccc([N+](=O)[O-])cc2)c2c3c(c(=O)oc2c1)CCCC3 ?
ClpP mod: 0%; NPSR antag: -10%[46.1 µM]; IL2 activator: 1; PKM2 act: -12%

Results for N=C(N)c1c(O)n(C2CCCCC2)c(=O)n(C2CCCCC2)c1=O ?
ClpP mod: -6%; NPSR antag: 10µM*; IL2 activator: 0; PKM2 act: -2%

What do the screens show for `CS(=O)(=O)c1ccc(C2=C(CNC(=O)c3nccs3)[C@H]3CC[C@@H](C2)N3Cc2ccco2)cc1`?
ClpP mod: 0%; IL2 activator: 0

Results for COc1ccc2c3c1OC1[C@H](O)CCC4[C@@H](C2)N(C)CC[C@]314 (stereo not given in full) ?
ClpP mod: -1%; IL2 activator: 0

Results for Nc1c(C(=O)NCCc2ccccc2)c2nc3ccccc3nc2n1CCN1CCOCC1 ?
ClpP mod: inconclusive; NPSR antag: -22%[46.1 µM]; IL2 activator: -1; PKM2 act: 1%

Results for CNC(=O)Oc1ccc(-c2cn3cc(Cl)ccc3n2)cc1 ?
ClpP mod: 8.9µM*; NPSR antag: -8%; IL2 activator: 0; PKM2 act: -14%; ClpP validation: inconclusive

What do the screens show for `Nc1c(C(=O)NCCN2CCOCC2)c2nc3ccccc3nc2n1Cc1ccccc1`?
NPSR antag: -49%; IL2 activator: -4; PKM2 act: -5%

How did CCCCn1c(NS(=O)(=O)c2ccccc2)c(C(=O)OCC)c2nc3ccccc3nc21 do in these assays?
ClpP mod: 28µM*; NPSR antag: 7%; IL2 activator: 1; PKM2 act: 25%

What do the screens show for `COc1ccc(N2C(=O)/C(=C/c3ccc(OC)c(OC)c3)C(=O)NC2=S)cc1`?
ClpP mod: 0%; IL2 activator: 0; PKM2 act: 2%

What do the screens show for `Nc1c(C(=O)NCCN2CCOCC2)c2nc3ccccc3nc2n1Cc1ccco1`?
ClpP mod: 16µM*; NPSR antag: -22%[46.1 µM]; IL2 activator: -1; PKM2 act: -1%

High-throughput results as filed in PubChem BioAssay.
